# Out of some 190,000 compounds screened, about 790 (0.42%) were called active.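 How the source made its calls: active means inhibition above a set limit, the median over all tested compounds plus 3 SD (cut at about 9.5% in these data); inconclusive means no clear call, values can overlap the other calls; inactive means the rest.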 The sample as a whole holds a higher share of actives than the screen did.
# Test system: HMG-CoA reductase (Enterococcus faecalis, mvaE)
# Test: inhibitors of E. faecalis class II HMGR, primary screen, biochemical, Enterococcus faecalis (AID 1066);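 further: enzyme runs in reverse so mevalonate oxidation gives rising NADPH absorbance; 0% = complete reaction with DMSO and 100% = background rate lacking mevalonate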
# Settings: purified E. faecalis HMGR, NADPH absorbance 340 nm kinetic; at 10 µM; stronger effect = higher value
row,Structure (SMILES),inhibition
1,C/C(=N\NC(=O)NC1CCCCC1)c1ccc(OC(F)F)cc1OC(F)F,-0.33% (inactive)
2,Cc1ccc(C(=O)NCC(=O)O)s1,-1% (inactive)
3,O=C(Nc1cccnc1)c1ccc(Cl)cc1[N+](=O)[O-],-3.45% (inactive)
4,CN1C(=O)/C(=C/c2ccc(C(=O)NC3CCCC3)cc2)Oc2ccccc21,-13.4% (inactive)
5,CCc1cccc(C)c1NC(=O)COC(=O)Cc1ccsc1,0.78% (inactive)
6,O=C(CCN1C(=O)c2ccccc2C1=O)NNC(=O)c1ccc(Cl)cc1Cl,-5.06% (inactive)
7,CCOC(=O)C1CCCN(C(=O)c2cccc(S(=O)(=O)N3CCOCC3)c2)C1 (centres undefined),2.45% (inactive)
8,S=C(NCCc1ccccc1)NCc1ccccc1Cl,1.49% (inactive)
9,CCOC(=O)c1sc(NC(=O)c2cc(S(=O)(=O)N3CCOCC3)ccc2C)nc1C,-0.38% (inactive)
10,COc1ccc(NC(=O)c2ccccc2CC[N+](=O)[O-])cc1,-3.38% (inactive)
11,CCCCN1C(=O)/C(=C(/C#N)C(N)=O)c2ccccc21,-0.52% (inactive)
12,CC(=O)c1ccc(NC(=S)N(Cc2ccccc2)C(C)C2CC2)cc1 (centres undefined),-4.01% (inactive)
13,O=C(O)C1CCCN1S(=O)(=O)c1ccc2c(c1)CCC2 (centres undefined),0.94% (inactive)
14,S=c1[nH]ccn1-c1ccc(Cl)cc1,-3.58% (inactive)
15,CCOC(=O)c1sc(NC(=O)COc2ncnc3ccccc23)c(C(=O)OCC)c1C,3.4% (inactive)
16,O=C(COC(=O)CNS(=O)(=O)c1ccccc1)NC12CC3CC(CC(C3)C1)C2,-0.89% (inactive)
17,Cc1cc(NC(=O)CSc2nc3c(cc2C#N)CCCCC3)no1,-2.85% (inactive)
18,CCCOc1ccc(N2C(=O)CC(N(CCc3ccc(S(N)(=O)=O)cc3)C(C)=O)C2=O)cc1 (centres undefined),-5% (inactive)
19,CC(C)(C)NC(=O)CN(C(=O)c1csnn1)c1ccccc1-c1ccccc1,3.37% (inactive)
20,COC(=O)/C(NC(C)=O)=C(\C)c1ccc(Cl)cc1,-0.22% (inactive)
21,COc1ccc(CCCc2nnc(SCc3nc4ccccc4c(=O)[nH]3)n2C)cc1,4.13% (inactive)
22,Cc1nc2sc3c(c2c(=O)n1NC(=O)CCl)CCCC3,-4.51% (inactive)
23,C/C(=N\NS(=O)(=O)c1ccc(Cl)cc1)c1ccc(NC(=O)c2ccco2)cc1,2.58% (inactive)
24,COc1ccc(C(=O)Nc2ccccc2C(=O)N/N=C/c2ccccc2OC)cc1,-0.76% (inactive)

row,Structure (SMILES),inhibition
1,CN(C)/C=C/C(=O)c1cnc2sccn2c1=O,2.25% (inactive)
2,CCOc1ccc(N2C(=O)/C(=C/c3ccc(C)o3)N(C)C2=S)cc1,-5.07% (inactive)
3,CCc1ccc(NC(=O)Nc2ccncc2)cc1,-0.38% (inactive)
4,Cc1ccc(Cl)c(NC(=O)CN(C)CC(=O)Nc2ccc(F)c(F)c2F)c1Cl,-3.18% (inactive)
5,CC(=O)Nc1ccc(S(=O)(=O)N2CCN(C3CCCCCCC3)CC2)cc1,-5.25% (inactive)
6,CC(O)c1cccc(NC(=O)Cc2cccc3ccccc23)c1 (centres undefined),-6.15% (inactive)
7,Cc1ccc(Sc2ccncc2S(N)(=O)=O)cc1,-1.29% (inactive)
8,CC(=O)N1CCN(S(=O)(=O)c2ccc(C)c([N+](=O)[O-])c2)C1C(C)C (centres undefined),15.5% (active)
9,O=C(Nn1cnc2ccccc2c1=O)c1ccc([N+](=O)[O-])cc1Cl,-1.28% (inactive)
10,CCOc1ccc(NC(=O)N2CCN(CC)CC2)cc1,-2.53% (inactive)
11,O=C(Cc1ccc([N+](=O)[O-])cc1)N/N=C/c1ccco1,3.38% (inactive)
12,CCOC(=O)N1CCN(CC(=O)Nc2ccc(F)cc2)CC1,-2.98% (inactive)
13,CCOc1ccc(Nc2nc(Cc3nnc(SCC(=O)c4ccc(C)cc4)o3)cs2)cc1,-4.07% (inactive)
14,COc1cccc(C2SCC(=O)N2c2cccc(C)c2)c1OC (centres undefined),-2.05% (inactive)
15,COCCN(C(=O)C(C)C)c1nnc(-c2ccc(C(C)(C)C)cc2)s1,-2.5% (inactive)
16,CC1(C)CCc2nc(SCc3ccccc3)c(C#N)cc2C1,13.3% (active)
17,COc1cc(/C=C2/C(=O)ON=C2C)ccc1OCc1cccc(F)c1,15.9% (active)
18,COC(=O)c1ccccc1NS(=O)(=O)c1ccc2[nH]c(=O)[nH]c2c1,-1.55% (inactive)
19,COc1cc(NC(=S)N2CCCC(C)C2)cc(OC)c1OC (centres undefined),0.35% (inactive)
20,Cc1ccc(CSc2nc3[nH]ncc3c(=O)[nH]2)cc1,-1.81% (inactive)
21,O=C1CCN(C(=S)NCCc2ccccc2)CC1,4.83% (inactive)
22,CC1CC(=S)Nc2ccccc2N1Cc1ccccc1 (centres undefined),-4.09% (inactive)
23,CCOC(=O)CC(NC(=O)C1c2ccccc2Oc2ccccc21)c1ccc(C)cc1 (centres undefined),-0.18% (inactive)
24,COc1cc(NC(=O)N2CCOCC2)cc(OC)c1,-5.26% (inactive)

row,Structure (SMILES),inhibition
1,Cc1ccc(CN2CCN(Cc3cccc(C)n3)CC2CCO)cc1 (centres undefined),-2.73% (inactive)
2,CCCCN(C(=O)/C=C/c1ccco1)c1c(N)n(CC(C)C)c(=O)[nH]c1=O,1.3% (inactive)
3,CCOc1ccc(C(c2c(C)[nH][nH]c2=O)c2c(C)[nH][nH]c2=O)cc1OCC,-2.78% (inactive)
4,FC(F)Oc1ccccc1NC(=S)Nc1cccc(Cl)c1Cl,-10.5% (inactive)
5,CC(=O)Oc1ccccc1C1=NN(C(C)=O)C(c2ccccc2)C1 (centres undefined),-1.75% (inactive)
6,O=C(Oc1cccc(NC2=NS(=O)(=O)c3ccccc32)c1)c1ccncc1,13.3% (active)
7,O=C(Cn1cnc([N+](=O)[O-])n1)NCCc1ccccc1,3.82% (inactive)
8,CCCCc1ccc(NC(=S)NCCCN2CCOCC2)cc1,9.74% (active)
9,CC(CCn1cccn1)NC(=O)CCc1nnc(CCc2ccccc2)o1 (centres undefined),-1.69% (inactive)
10,Cc1c(NC(=S)NC(=O)CCc2ccccc2)c(=O)n(-c2ccccc2)n1C,-5.41% (inactive)
11,CCc1ccc(C(=O)OCC(=O)NCC(F)(F)F)cc1,-8.47% (inactive)
12,Cc1ccc2c(c1)C1CN(C)CCC1N2S(=O)(=O)c1ccc(Oc2ccc([N+](=O)[O-])cc2)cc1 (centres undefined),-1.37% (inactive)
13,COc1cc(NS(=O)(=O)c2ccc(NC(=O)CN3C(=O)c4ccccc4C3=O)cc2)ncn1,-9.27% (inactive)
14,COc1ccc(F)cc1C(=O)C1CCCN(C(=O)CCc2ccccn2)C1 (centres undefined),-4.06% (inactive)
15,Cc1[nH][nH]c(=O)c1C(c1ccc(-c2ccc(Cl)cc2)o1)c1c(C)[nH][nH]c1=O,11.6% (active)
16,COc1ccc(C2C(C#N)=C(N)N(c3ncn[nH]3)C3=C2C(=O)CCC3)cc1 (centres undefined),3.99% (inactive)
17,COc1ccc(C(=O)NC2CCN(C(=S)Nc3ccccc3)CC2)cc1,-0.68% (inactive)
18,C=CCn1c(=NC(=O)c2cccs2)sc2cc(NC(C)=O)ccc21,-0.47% (inactive)
19,CN(C)S(=O)(=O)c1ccc(NC(=O)N2CCOCC2)cc1,15.2% (active)
20,CC(C)(C)c1csc(NC2=NS(=O)(=O)c3ccccc32)n1,-4.26% (inactive)
21,CCOc1ccc(-c2ccc(SCC(=O)N3CCOCC3)nn2)cc1,-2.28% (inactive)
22,COC(=O)c1ccc(-n2cnc3ccccc32)nc1,-2.82% (inactive)
23,Cc1cccc(OCC(=O)Nc2ccccc2F)c1,-6.74% (inactive)
24,Cc1ccc(S(=O)(=O)N2CCOCC2)cc1C(=O)OC1CCCCC1=O (centres undefined),11.2% (active)

row,Structure (SMILES),inhibition
1,O=C1CC(N2CCN(c3ccc(F)cc3)CC2)C(=O)N1c1ccccc1 (centres undefined),-3% (inactive)
2,CCN(CC)CCNc1nc(-c2ccc(OC(F)F)cc2)c(C)s1,-4.92% (inactive)
3,Cc1cc(C(=O)N/N=C/c2ccc(O)c([N+](=O)[O-])c2)c(C)n1-c1ccc(F)cc1,11.2% (active)
4,COCc1c(N)c(C)nc(Cl)c1C#N,-1.22% (inactive)
5,C/C=C/C=C/C(=O)OCC(=O)Nc1ccc(Cl)cc1,-6.31% (inactive)
6,O=C(COc1cccc(F)c1)Oc1ccc(C(=O)c2ccccc2)cc1,11.7% (active)
7,CC(C)CC(CC(C)C)=NNC(=O)c1ccc(CSc2nncn2C)cc1,1.23% (inactive)
8,CCN(C(=O)c1ccc(Br)cc1)c1ccccc1,-0.76% (inactive)
9,NC(=O)COc1ccc(C23CC4CC(CC(C4)C2)C3)cc1,6.59% (inactive)
10,Cc1ncc([N+](=O)[O-])n1CCOC(=O)c1ccc(Br)cc1,10% (active)
11,CSc1ccc(CNCCN2CCOCC2)cc1,-2.23% (inactive)
12,CCN=C1S/C(=C\c2cc(Br)ccc2OCC(=O)OCC)C(=O)N1CC,-2.47% (inactive)
13,O=C(CCN1c2ccccc2Sc2ccccc21)Nc1ccccc1,-1.11% (inactive)
14,O=C(/C=C/c1ccc(Cl)cc1)Nc1ccc(S(=O)(=O)Nc2ncccn2)cc1,1.98% (inactive)
15,CC(Sc1nnnn1C1CCCCC1)C(=O)O (centres undefined),3.4% (inactive)
16,CCSc1nc(-c2ccc(OC)cc2)cc(-c2ccc(OC)cc2)c1C#N,-8.44% (inactive)
17,Cc1[nH][nH]c(=O)c1C(c1ccc2c(c1)OCO2)c1c(C)[nH][nH]c1=O,4.7% (inactive)
18,Cc1ccc(NC(=S)NCCN2CCOCC2)cc1,-1.8% (inactive)
19,O=C(Oc1ccccc1)c1ccc2nccnc2c1,-2.55% (inactive)
20,Cc1onc(C(=O)NN)c1C(=O)N1CCN(C(c2ccccc2)c2ccccc2)CC1,-0.47% (inactive)
21,O=C(CCc1[nH]c2ccccc2c1Sc1ccccc1)N(CCO)CCO,-1.48% (inactive)
22,N=C1C(c2nc3ccccc3[nH]2)=C(O)CN1NC(=O)c1c[nH]c2ccccc12,1.51% (inactive)
